An excerpt weighted towards active compounds, which were near 3.7% of everything screened.
A549 tox-1: A549 cytotoxicity, counter-screen for Nrf2 inhibitors. A549 ARE-Fluc cells, CellTiter-Fluor viability, 18-24 h. Potency, µM (top dose mostly 46 µM), for the others: top-dose activity change, negative = cytotoxicity, actives largely listed as inhibitors. 390,000 tested, 0.16% active. AID 504648; also: % is scaled to controls: 0 for no effect and ±100 for the full control effect
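A549 ARE_Fluc cells in 5% FBS OPTI-MEM were exposed to compounds in concentration-response for 18-24 h at 37 deg C. Viability was read by CellTiter-Fluor fluorescence (Ex 405/Em 525) after 30 min, before the luciferase read.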
ELG1 DNA repair: blocks ELG1-dependent DNA repair in HEK293T cells | HEK293T ELG1-luciferase reporter, luminescence, 16 h; DNA damage induced by 5-fluorouridine | Potency, µM (series often up to 46.1 µM), without a hit: at the highest dose activity change, negative = inhibition, usual class: inhibitors | 330,000 tested, 2.3% active; also: % is scaled to controls: 0 for no effect and ±100 for the full control effect; nearly all actives have a fitted effect of over 55% in size
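5-Fluorouridine DNA damage + compound/DMSO, 2,000 cells/well, 16 h, 37 °C/5% CO2. ONE-Glo, 30 min RT, luminescence. Readout = decrease in reporter signal.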
Nrf2 ARE act: activators of Nrf2 (ARE) signaling | AREc32 ARE-luciferase reporter (MCF7-derived line), luminescence, 24 h | Potency, µM (top dose mostly 46.1 µM), for the others: at the highest dose activation, hits mostly activators | 410,000 tested, 0.31% active | AID 624171; also: % of control where 0% means no effect; nearly all actives have a fitted effect of over 65% in size
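ARE activation measured as luciferase luminescence (Steady-Glo, 30 min RT) in AREc32_Fluc cells after 24 hr compound exposure at 37 deg C, 5% CO2; cells seeded overnight at 1000/well in OPTI-MEM, 5% FBS.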
Nrf2 inh: inhibitors of Nrf2 signaling; 360,000 tested, 2.1% active; A549 ARE-Fluc reporter, luciferase luminescence, 18-24 h; Potency, µM (titrated, usually from 46 µM), inactives show top-dose activity change, negative = inhibition, most hits filed as inhibitors; also: % is scaled to controls: 0 for no effect and ±100 for the full control effect; nearly all actives have a fitted effect of over 60% in size
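Reporter: ARE-Fluc in A549. Exposure: 18-24 h, 37 °C, 5% CO2, 5% FBS OPTI-MEM. Readouts: fluorescent cytotoxicity (CellTiter-Fluor), then luminescent Nrf2 signal after BugLite.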
FLuc enzyme inh: counter-screen for Nrf2 inhibitors: firefly luciferase enzyme inhibition. shares compounds with Nrf2 inh. purified firefly luciferase, luminescence inhibition. Potency, µM (top dose mostly 57.5 µM), for inactives: top-dose activity change, negative = inhibition, hits mostly inhibitors. 1,400 tested, 4% active. AID 720522; also: % is scaled to controls: 0 for no effect and ±100 for the full control effect; nearly all actives have a fitted effect of over 65% in size
Target sequence (P08659 whole entry, looked up): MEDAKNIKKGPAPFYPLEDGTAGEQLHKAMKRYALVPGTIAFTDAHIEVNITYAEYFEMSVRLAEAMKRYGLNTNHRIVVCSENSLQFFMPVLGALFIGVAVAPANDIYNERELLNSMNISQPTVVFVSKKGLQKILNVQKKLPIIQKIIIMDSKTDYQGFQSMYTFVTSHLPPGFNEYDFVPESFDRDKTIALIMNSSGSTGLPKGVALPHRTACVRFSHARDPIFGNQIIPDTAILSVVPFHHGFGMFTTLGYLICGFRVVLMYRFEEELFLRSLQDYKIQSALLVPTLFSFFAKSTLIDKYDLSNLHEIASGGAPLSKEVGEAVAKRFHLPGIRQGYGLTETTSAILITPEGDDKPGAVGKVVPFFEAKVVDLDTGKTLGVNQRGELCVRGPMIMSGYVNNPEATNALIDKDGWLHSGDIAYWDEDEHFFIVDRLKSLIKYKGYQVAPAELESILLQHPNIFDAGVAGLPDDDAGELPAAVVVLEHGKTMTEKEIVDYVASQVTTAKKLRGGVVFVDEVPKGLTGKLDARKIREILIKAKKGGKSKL
A549 tox-2: A549 cytotoxicity, Nrf2 inhibitor counterscreen; shares compounds with Nrf2 inh; A549 ARE-Fluc cells, cytotoxicity counterscreen; Potency, µM (series often up to 46.1 µM), inactives show at the top dose activity change, negative = cytotoxicity, hits mostly inhibitors; 1,400 tested, 2% active; AID 720523;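 also: cells exposed to compounds for 18 to 24 hours; % is scaled to controls: 0 for no effect and ±100 for the full control effect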
ARE-Fluc inh: Nrf2 inhibition confirmed, A549 ARE-luciferase; shares compounds with Nrf2 inh; A549 ARE-firefly luciferase reporter, luminescence; Potency, µM (highest dose often 46.1 µM), for the others: at the highest dose activity change, negative = inhibition, usual class: inhibitors; 1,400 tested, 74% active; also: % is scaled to controls: 0 for no effect and ±100 for the full control effect; nearly all actives have a fitted effect of over 65% in size
Active calls of the source: *; ? = inconclusive; . = no result shown; [ ] = another dose, or the depositor's remark. Calls follow the shape of the dose curve; as a rule, active = well fitted curve in the direction sought with a large enough effect; inconclusive = small, poorly fitted or top-dose-only effect, or another doubt; inactive = no such curve, though single readings can be large; an effect the other way counts as inactive or inconclusive. Potency is read from the fitted curve at half-maximal effect.

SMILES | A549 tox-1 | ELG1 DNA repair | Nrf2 ARE act | Nrf2 inh | others
Nc1nc(F)nc2c1ncn2[C@@H]1O[C@H](CO)[C@@H](O)[C@H]1O | ? | . | -2% | 0.92µM*
CN(C)c1ccc(-[n+]2c(-c3ccccc3)cc(-c3ccccc3)cc2-c2ccccc2)cc1 | ? | 4.6µM* | 0% | 2.9µM* | FLuc enzyme inh=-3%;A549 tox-2=?;ARE-Fluc inh=3.7µM*
COC(=O)C1=C(c2cc3ccccc3s2)C[C@@H]2CC[C@H]1N2C(=O)N1CCC(C)CC1 | -9% | . | 0% | 26µM*
O=c1[nH]c(=O)n(CCC2=CCCCC2)c(O)c1/C=N/Nc1ccccc1 | -13% | -5% | 0% | 23µM*
CC(=O)c1cn(Cc2ccc(C#N)cc2)c2ccccc12 | 20% | 9% | 0% | -18%
COC(=O)C1=C(C(=O)OC)C2OC1c1cc3ccccc3cc12 | -15% | . | -3% | 21µM*
Cc1ccc(C(C)C)c(OCCn2c(=O)oc3ccccc32)c1 | 7% | 22% | 3% | ?
COc1cc2c3cc1Oc1cc(ccc1O)C[C@@H]1c4c(cc(OC)c(O)c4Oc4ccc(cc4)C[C@H]3N(C)CC2)CCN1C | 8.2µM* | -8% | 1% | -13%
Cc1ccc(-c2cc(-c3ccccc3)cc(-c3ccccc3)[n+]2-c2ccccc2)cc1 | ? | ? | -3% | 18µM*
O=c1oc2ccccc2c(O)c1C(c1ccccn1)c1c(O)c2ccccc2oc1=O | -10% | 8% | -1% | -8%
Cc1ccsc1C(=O)C1CCCN(Cc2cnc(N3CCOCC3)s2)C1 (configuration not stated) | ? | ? | 2% | 18µM*
Cn1c(O)c(C(=Nc2ccccc2)SCc2ccc(Cl)cc2)c(=O)n(C)c1=O | ? | ? | 16% | 23µM*
COc1ccc(C(=O)Nc2sc3c(c2C(=O)O)CC(C)(C)OC3)cc1 | -20% | -11% | 0% | 8.2µM*
OC[C@H]1O[C@@H](n2cnc3cc(Cl)c(Cl)cc32)[C@H](O)[C@@H]1O | -12% | 8.9µM* | 0% | ?
CCOc1ccc(NC(=O)CN(c2ccc(Cl)cc2C)S(=O)(=O)c2ccccc2)cc1 | -17% | . | 3% | ?
COc1ccc(OCC(=O)N2CCN(Cc3cccc(OC)c3OC)CC2)cc1 | 0% | . | 0% | 8%
c1ccc(CCCN2CCN(CCOC(c3ccccc3)c3ccccc3)CC2)cc1 | -8% | . | -1% | 0%
COC(=O)C1=C(c2ccc(-c3ccccc3)c(F)c2)C[C@@H]2CC[C@H]1N2C(=O)NCCOc1ccccc1Cl | -20% | ? | 0% | 16µM*
O=[N+]([O-])c1ccc(N2CCCC2)cc1N/N=C1\CN2CCC1CC2 | 9.2µM* | ? | 2% | -23%
CCOc1ccc(NC(=O)c2cc3c(C)nn(-c4ccccc4)c3s2)cc1 | -12% | . | 1% | ?
Cc1csc(NC(=O)C2CCCN(S(=O)(=O)c3ccc4c(c3)oc(=O)n4C)C2)n1 (configuration not stated) | -8% | ? | 1% | ?
Cc1ccc(-c2cc(-c3ccc(C)cc3)[n+](-c3ccccc3)c(-c3ccc(C)cc3)c2)cc1 | ? | ? | -3% | 2.6µM* | FLuc enzyme inh=4%;A549 tox-2=5.8µM*
CC(C)CC(NC(=O)CCCNC(=O)CCC(=O)OC1O[C@H]2OC3(C)CC[C@H]4[C@H](C)CCC(C1C)C24OO3)C(=O)O (some centres not stated) | -8% | ? | 10% | ?
CCC(=NCCc1ccccc1)c1c(O)n(C)c(=O)n(C)c1=O | 2% | ? | 1% | 21µM*
CCOC(=O)c1c(C)n(Cc2ccccc2)c2ccc(OCC(O)CN3C(=O)CNC3=O)cc12 (configuration not stated) | -7% | ? | 2% | ?
SMILES | A549 tox-1 | ELG1 DNA repair | Nrf2 ARE act | Nrf2 inh | others
COC(=O)C1=C(c2ccc(Cl)c(C(F)(F)F)c2)C[C@@H]2CC[C@H]1N2C(=O)N1CCCC1 | 2% | -1% | 1% | ?
Cn1c(=O)oc2cc(S(=O)(=O)N3CCCC(C(=O)N4CCN(c5cccc(Cl)c5)CC4)C3)ccc21 (configuration not stated) | 0% | . | -1% | 18µM*
CCCNC(=O)N1[C@H]2CC[C@@H]1C(C(=O)OC)=C(c1ccc(-c3ccccc3)c(F)c1)C2 | 0% | 0% | 4% | 16µM*
COC(=O)C1=C(c2ccc(-c3ccccc3)c(F)c2)C[C@@H]2CC[C@H]1N2C(=O)NC1CC1 | 1% | 4% | -1% | ?
Fc1ccc(C(OCCN2CCN(CCCc3ccccc3)CC2)c2ccc(F)cc2)cc1 | ? | . | -3% | 23µM*
CCOC(=O)[C@]12Cc3cc(Cl)ccc3[C@H]1N(C1CCCCC1)C(=O)c1ccccc12 | . | . | -3% | .
Cc1ccc(NC(=O)c2ncn(CC(=O)NCc3ccc4c(c3)OCO4)n2)cc1C | -3% | ? | 3% | ?
COc1cc(C[C@@H](C)N)c(OC)cc1I | -23% | ? | 0% | ? | FLuc enzyme inh=1%;A549 tox-2=-7%;ARE-Fluc inh=0%
COC(=O)C1=C(c2ccc(Cl)c(C(F)(F)F)c2)C[C@@H]2CC[C@H]1N2C(=O)N1CCC(O)(c2ccc(Cl)cc2)CC1 | ? | ? | 0% | 23µM*
Cc1ccc(-c2cc(-c3ccc(C)cc3)[n+](-c3ccc(C(=O)[O-])cc3)c(-c3ccc(C)cc3)c2)cc1 | 3% | ? | 0% | 21%
Cc1cc(=O)n(-c2ccccc2)n1C | -3% | ? | 0% | ?
C[C@H]1[C@H](OC(=O)CCC(=O)NCc2ccc(C(=O)O)cc2)O[C@@H]2O[C@@]3(C)CC[C@H]4[C@H](C)CC[C@@H]1C24OO3 | 21µM* | ? | 11% | 21µM*
CC(C)C[C@H]1C(=O)N2CCC[C@H]2[C@]2(O)O[C@](NC(=O)C3C=C4c5cccc6[nH]c(Br)c(c56)C[C@H]4N(C)C3)(C(C)C)C(=O)N12 (some centres not stated) | ? | . | 8% | 18µM*
C=CCn1c(O)c(C(CC)=NCc2cccnc2)c(=O)[nH]c1=O | 7% | ? | 3% | 6%
Cc1ccsc1C(=O)C1CCCN(Cc2cnc(N(C)C)s2)C1 (configuration not stated) | . | -8% | . | .
CCOC(=O)c1ccc(N2C(=O)c3n[nH]c(-c4cccs4)c3C2c2ccc(OC)cc2OC)cc1 (configuration not stated) | -20% | . | -1% | ?
COC(=O)C1=C(c2cc3ccccc3s2)C[C@@H]2CC[C@H]1N2C(=O)NC1CC1 | 0% | . | 0% | ?
O=c1[nH]c(=O)n(CCC2=CCCCC2)c(O)c1/C=N/Nc1cccc2ccccc12 | 1% | -19% | 1% | 9%

Screening data as filed in PubChem.
